Assay outcomes as filed in PubChem BioAssay.
The list is not random: actives were taken first. Their share in the collection is about 3%.
CF NFkB block: inhibitors of cystic fibrosis induced NF-kB | inhibition, % at 5 µM | actives 0.86% (n = 360,000) | KKLEB NF-kB-GFP reporter, PAF-induced, GFP fluorescence overnight | AID 588850;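 active = at least 50% inhibition at 5 µM, scaled per plate between neutral and stimulator controls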;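 note: PAF is a Pseudomonas aeruginosa culture filtrate used as stimulus; plate controls were PAF-stimulated DMSO wells for no effect and unstimulated DMSO wells for full effect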
KKLEB tox: counter-screen for CF NF-kB inhibitors: cytotoxicity; KKLEB CF airway cells viability, ATPlite luminescence, overnight; stronger effect = lower value; cells stimulated with P. aeruginosa culture filtrate; activity change (cytotoxicity), % at 5 µM; actives 0.36% (n = 360,000); AID 602141;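 active = corrected activity change at or below -50% at 5 µM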
Peg3 prom inh-1: reduces Peg3 promoter-driven luciferase expression in HeLa | HeLa PEG-Prom luciferase reporter, luminescence, overnight | inhibition, % at 20 µM | actives 1.7% (n = 360,000) | AID 588405;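 active = inhibition of at least 50% at 20 µM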
LMP1 NFkB inh: Epstein-Barr LMP1 NF-kappaB reporter inhibition. inhibition, % at 12.5 µM. AID 504558. LMP1-induced NF-kappaB luciferase reporter cells, luminescence. actives 0.69% (n = 350,000); in the data active = inhibition above about 41%;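 note: 0% = neutral control wells and 100% = reference inhibitor control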
MITF TRPM1 inh: reduces MITF-dependent TRPM1 promoter luciferase signal; SK-MEL-5 TRPM1 promoter luciferase, 24 h; inhibition, % at 12.5 µM; actives 0.83% (n = 330,000);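 active = mean inhibition across replicates of 60% or more, whatever share of single replicates reaches that level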
HIF-2a inh: inhibitors of HIF-2a | inhibition, % at 18.8 µM | 786-0 RCC cells HIF-2a reporter, luciferase luminescence, overnight | actives 0.72% (n = 360,000) | AID 624352;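 active = inhibition of the luminescence signal of 40% or more relative to plate controls, in a single-dose primary screen at 18.75 µM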
Peg3 prom inh-2: confirmation of Peg3 promoter inhibitors; shares compounds with Peg3 prom inh-1; HeLa PEG-Prom luciferase reporter, luminescence, overnight; inhibition, % at 20 µM; actives 84% (n = 1,300); AID 602417;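 active = at 20 µM dose, 40% or more inhibition averaged across four replicates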
CF NFkB conf: CF NF-kB inhibition confirmation, single concentration | shares compounds with CF NFkB block | actives 64% (n = 1,300) | KKLEB CF airway cells, PAF-induced NF-kB-GFP fluorescence, overnight | inhibition, % at 5 µM; in the data active = inhibition above about 40%;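 note: stimulus PAF is a Pseudomonas aeruginosa filtrate and not platelet activating factor; plate controls were DMSO wells with stimulus for no effect and unstimulated DMSO wells for full effect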
An asterisk follows results filed as active; / = not tested or not shown.

SMILES	CF NFkB block	KKLEB tox	Peg3 prom inh-1	LMP1 NFkB inh	MITF TRPM1 inh	HIF-2a inh	Peg3 prom inh-2	CF NFkB conf
COc1ccc(Nc2nccc(-c3cccc(N)c3)n2)cc1	71*	20	73*	-57	-4	-195	-117	94*
COc1ccc(-c2cn[nH]c2-c2ccc(O)cc2O)cc1	70*	8	11	15	-4	19	/	94*
C=CCCC(=O)N1C[C@H]2CON(C)[C@H]2C[C@H]1c1ccc(Br)cc1	-2	-1	-2	-2	/	12	/	/
CN(C)CCNc1ccc2ncn3c4ccc(O)cc4c(=O)c1c23	19	-14	101*	35	83*	49*	71*	/
COc1ccc(-c2sc(Nc3ccccc3)n[n+]2-c2ccc(F)cc2)cc1Br	-23	16	-49	8	-23	-57	/	/
CN(C)S(=O)(=O)c1cccc(NC(=O)CSc2nc3c(cc2C#N)C(=O)CC(C)(C)C3)c1	58*	-20	60*	-1	68*	-12	60*	35
Cc1cccc(OCC(O)Cn2c(=N)n(Cc3ccccc3)c3ccccc32)c1 (configuration not stated)	-4	-5	2	3	9	16	/	/
COC(=O)COc1ccc(S(=O)(=O)N2CCOCC2)cc1C	-5	8	9	5	11	18	/	/
CCc1ccc(/C=C2\SC(=S)N(CCCC(=O)NC3=NCCS3)C2=O)cc1	5	-18	72*	46*	/	83*	71*	/
COc1ccc(-n2nc(C(=O)NCC(=O)Nc3cc(OC)c(OC)c(OC)c3)c3ccccc3c2=O)cc1OC	83*	-26	55*	9	11	6	44*	90*
COc1cccc(CNC(=O)[C@@H]2CCCN2C(=O)OC(C)(C)C)c1	/	/	/	/	/	-5	/	/
Cc1noc(C)c1CSCC(=O)OCC(=O)Nc1sccc1C#N	7	0	1	7	23	11	/	/
Cc1ccc(S(=O)(=O)/N=C(\CCl)N2CCOCC2)cc1	58*	-14	58*	5	23	24	39	70*
CCCN(CCC)CCCNC(=S)Nc1ccc2nc(N3CCCC3)cc(C)c2c1	8	-23	51*	-28	50	21	71*	/
Cc1ccc(/C=C2\SC(=S)N(CCCC(=O)NNC(=O)c3ccccc3O)C2=O)cc1	2	-6	80*	55*	/	91*	82*	/
CCc1[nH]nc2c1C(c1ccsc1)C(C#N)=C(N)O2 (configuration not stated)	-6	2	4	16	10	30	/	/
O=C(NCc1ccccc1)/C(=C\c1cccc([N+](=O)[O-])c1)NC(=O)c1ccco1	22	-8	3	6	/	8	/	/
O=C1/C(=C/c2cccs2)SC(=S)N1CC(=O)N1CCCCC1CCO (configuration not stated)	14	-1	-1	4	-29	-24	/	/
Cc1ccc(F)c(S(=O)(=O)NC(=O)C2(C)CCN2C(=O)Cc2cccs2)c1 (configuration not stated)	7	8	2	/	/	14	/	/
CC1CCCCN1C(=O)c1cccc(NC2=C(Cl)C(=O)N(Cc3ccccc3)C2=O)c1 (configuration not stated)	57*	-44	52*	-9	26	18	54*	-104
CC(=O)c1ccc(-c2cnc3c(NC=O)cc(-c4ccccc4Oc4ccccc4)cn23)cc1	58*	-27	55*	/	/	24	63*	45*
COc1ccccc1CN(C)C(=O)c1cc(-c2cc(OC)c(OC)c(OC)c2)nc2ccccc12	74*	-32	53*	23	22	-2	56*	10
CN(C)S(=O)(=O)c1ccc2c(c1)nc(CCC(=O)NCC(=O)Nc1ccc(F)c(F)c1F)n2C	-49	8	-14	-18	/	14	/	/
FC(F)Sc1ccc(NC(=S)NC(c2ccccc2)c2ccccc2)cc1	51*	-45	53*	1	32	-11	95*	57*
COc1cccc(CN(C)C(=O)C(CCSC)NS(=O)(=O)c2ccc3c(c2)OCCO3)c1OC (configuration not stated)	74*	15	56*	7	-6	7	62*	79*
SMILES	CF NFkB block	KKLEB tox	Peg3 prom inh-1	LMP1 NFkB inh	MITF TRPM1 inh	HIF-2a inh	Peg3 prom inh-2	CF NFkB conf
CCN(CC(O)Cn1c2ccccc2c2ccccc21)S(=O)(=O)c1ccc(C)cc1 (configuration not stated)	4	5	34	-7	-1	31	/	/
CC(C)c1ccc(NC(=O)C2Cc3c(-c4ccc(Cl)cc4)ccnc3O2)cc1 (configuration not stated)	14	-12	9	/	/	-9	/	/
Cc1cccc(CN2C(=O)/C(=C\c3ccc(C(=O)NCCN4CCOCC4)cc3)Sc3ccccc32)c1	82*	5	92*	6	-2	9	92*	-16
Cc1ccc(NC(=O)c2nc[nH]c2C(=O)NCCCCNC(=O)c2[nH]cnc2C(=O)Nc2ccc(C)cc2)cc1	86*	-83*	74*	-3	3	-4	43*	/
COc1ccc(C(O)c2ncc(-c3ccc4ccccc4c3)[nH]2)cc1 (configuration not stated)	8	-1	-107	/	/	-143	/	/
Oc1ccc(/C=N/NC(=S)Nc2cccnc2)cc1O	1	-7	-30	3	5	-35	/	/
COc1ccc(CC(N)c2csc(NC(=O)Nc3ccccc3C(C)(C)C)n2)cc1 (configuration not stated)	0	-4	87*	/	/	-5	76*	/
CCCCCCCCCCCCCCCCCCNc1ccn(C2OC(COP(=O)(O)OCC3OC(n4cc(F)c(=O)[nH]c4=O)CC3O)C(O)C2O)c(=O)n1 (configuration not stated)	26	5	12	23	-3	-3	/	/
O=S(=O)(c1ccc(NC(=S)Nc2ccccc2)cc1)N1CCOCC1	2	-8	12	6	4	-9	/	/
O=c1c2c3c(sc2nc(N2CCNCC2)n1CCc1ccccc1)CCCCC3	7	-16	105*	-8	69*	-19	96*	/
O=C(Nc1ccccc1)c1nc[nH]c1C(=O)NCCCCNC(=O)c1[nH]cnc1C(=O)Nc1ccccc1	54*	-13	60*	7	6	4	56*	59*
CCCCOCCCNC(=O)C[C@@H]1C[C@@]2(C(=O)OCC)CCC=C2N(CCC2=CCCCC2)C1=O	/	/	/	/	/	1	/	/
CCN(CC)CCOC(=O)/C=C/c1ccccc1	1	8	12	1	-103	15	/	/
